This is a sample that favours compounds with a hit; in the whole collection about 1.8% have one here.
Granule exo inh – lytic granule exocytosis inhibition; TALL-104 LAMP-1 surface exposure, flow cytometry; cells stimulated with thapsigargin and PMA; inhibition, % at 10 µM; 0.66% of 360,000 active;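 active = inhibition above about 55%, limit read from the data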
Myeloid diff MLP – compounds promoting myeloid differentiation | calls only at 10 µM | ER-HoxA9 myeloid progenitors, lysozyme-GFP differentiation, flow cytometry | 1% of 360,000 active;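 active = normalized GFP-positive differentiation at or above the plate's own cutoff, the solvent-only control mean plus 3 SD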;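 also: cells exposed to compound for four days before flow analysis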
ABCB6 inh MLPCN – human ABCB6 transporter inhibition. AID 602162. Q9NP58. K562-ABCB6 porphyrin accumulation, flow cytometry, 1 h; stronger effect = lower value. 0.19% of 360,000 active. fluorescence ratio to DMSO, % at 10 µM;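 active = fluorescence ratio to DMSO below 75%, the collection mean minus 3 SD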;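 also: signal is porphyrin accumulated inside mitochondria; 100% equals median channel fluorescence of DMSO control wells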
Target sequence (Q9NP58 whole entry, looked up): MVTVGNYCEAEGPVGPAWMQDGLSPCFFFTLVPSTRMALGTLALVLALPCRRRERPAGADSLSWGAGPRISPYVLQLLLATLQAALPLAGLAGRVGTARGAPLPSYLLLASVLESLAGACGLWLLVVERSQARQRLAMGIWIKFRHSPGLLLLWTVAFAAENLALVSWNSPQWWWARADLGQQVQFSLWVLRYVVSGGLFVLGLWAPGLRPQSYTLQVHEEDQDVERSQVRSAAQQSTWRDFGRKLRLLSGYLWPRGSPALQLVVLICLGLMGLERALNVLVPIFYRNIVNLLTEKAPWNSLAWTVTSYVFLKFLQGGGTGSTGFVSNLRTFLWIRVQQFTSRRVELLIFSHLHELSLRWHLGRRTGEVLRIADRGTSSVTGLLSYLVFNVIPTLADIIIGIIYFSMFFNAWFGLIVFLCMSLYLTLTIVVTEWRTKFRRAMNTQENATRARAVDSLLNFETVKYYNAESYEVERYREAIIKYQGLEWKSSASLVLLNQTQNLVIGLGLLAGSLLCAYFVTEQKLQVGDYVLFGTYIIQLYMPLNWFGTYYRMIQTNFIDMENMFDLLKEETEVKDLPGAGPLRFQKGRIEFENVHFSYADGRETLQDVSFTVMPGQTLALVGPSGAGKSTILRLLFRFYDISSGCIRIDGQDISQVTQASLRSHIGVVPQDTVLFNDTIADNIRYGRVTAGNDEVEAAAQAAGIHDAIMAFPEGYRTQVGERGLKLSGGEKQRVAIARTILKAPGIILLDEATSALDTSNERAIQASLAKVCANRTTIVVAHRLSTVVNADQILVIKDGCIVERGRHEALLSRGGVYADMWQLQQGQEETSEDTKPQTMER
Myeloid diff CP1 – myeloid differentiation induction; shares compounds with Myeloid diff MLP; ER-HoxA9 myeloid progenitors, GFP/Mac1 double-positive flow; calls only; 2% of 2,300 active;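 active = share of green or green-and-red cells above 9 and 9% in run 1 or 4 and 3% in run 2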
GFP autofluor – compound fluorescence in myeloid differentiation counter-screen | fluorescence response, % (test concentration not listed) | ER-HoxA9 myeloid progenitors, no estrogen, GFP autofluorescence flow cytometry; vehicle wells 0%, positive control 100% | 7.4% of 2,300 active | shares compounds with Myeloid diff MLP | AID 651707;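 active = over 5% cells positive for green fluorescent reporter, or over 2% positive for both it and APC stain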;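 also: range taken on the double positive population between DMSO and positive control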
* hit, by the source's call; i = inactive; nt = no result shown; + = active, no number.

SMILES | Granule exo inh | Myeloid diff MLP | ABCB6 inh MLPCN | Myeloid diff CP1 | GFP autofluor
O=C(CCCCCn1c(=S)[nH]c2ccc(N3CCOCC3)cc2c1=O)NC1CCN(Cc2ccccc2)CC1 | 2 | i | 97 | nt | nt
CC1CCN(c2nc(-c3cccnc3)nc3scc(-c4ccccc4)c23)CC1 | 8 | i | 101 | nt | nt
Cc1nc(NCCO)c(C#N)c2c1COC(C)(C)C2 | -2 | + | 99 | i | 1
CCOc1ccc(C(=O)Nc2nnc(S(=O)(=O)Nc3ccccc3C)s2)cc1 | -6 | i | 96 | nt | nt
O=C(NNC(=O)c1ccccc1OCc1ccccc1)c1ccccc1F | -10 | i | 99 | nt | nt
CCCCOP(=O)(OCCCC)C1(C)CC(=O)CC(C)(C)C1 (stereo unspecified) | 1 | i | 104 | nt | nt
CCOC(=O)c1sc2nc3c(SCCC#N)cc(C(=O)c4cc(F)ccc4O)cn3c(=O)c2c1C | -1 | + | 102 | i | 0
COc1ccc(N2CCN(c3ncnc4scc(-c5ccc(F)cc5)c34)CC2)cc1 | 5 | i | 103 | nt | nt
CCOc1ccc(S(=O)(=O)Nc2cc(NS(=O)(=O)c3ccc(OCC)cc3)cc(C(=O)O)c2)cc1 | 13 | i | 103 | nt | nt
Cc1ccc(CNC(=O)COC(=O)c2cccc(S(=O)(=O)N3CCCCC3)c2)cc1 | -4 | i | 99 | nt | nt
O=C(Nc1ccc(-n2nncc2-c2ccco2)cc1)c1cc2ccccc2oc1=O | -3 | i | 93 | nt | nt
CCN1C(=O)C2CCCCN2c2ccc(C(=O)NCCOC)cc21 (stereo unspecified) | 0 | i | 97 | nt | nt
Cc1cccc(C)c1NC(=O)c1ccc2sc([C@@H]3O[C@H](CO)[C@H](O)[C@H](O)[C@H]3O)nc2c1 | -12 | i | 93 | nt | nt
COc1cc(CC(=O)OCC(=O)NCc2ccco2)cc(OC)c1OC | -1 | + | 117 | i | 0
Cc1cccc(C=CC(=O)c2ccccc2)c1 | -21 | i | 98 | nt | nt
CCC(c1nc2ccccc2[nH]1)n1c(-c2ccc3ccccc3c2)nc2ccccc21 (stereo unspecified) | 6 | i | nt | nt | nt
COc1cccc(C2C(C(=O)c3ccc(C)o3)=C(O)C(=O)N2c2cc(C)on2)c1 (stereo unspecified) | 3 | i | 97 | nt | nt
CC1(C)CC2CC(C)(CN2C(=O)Cc2ccccc2)C1 (stereo unspecified) | -1 | i | 96 | nt | nt
Cc1nn(C(=O)c2ccc([N+](=O)[O-])cc2)c(C)c1Br | 3 | + | 98 | i | 0
COc1ccc(CNC(=O)CSc2nc(-c3ccccc3)cc(-c3cccs3)c2C#N)cc1 | 0 | i | 101 | nt | nt
Nc1c(C(=O)NCc2ccc3c(c2)OCO3)c2nc3ccccc3nc2n1CCCN1CCOCC1 | 12 | nt | 97 | nt | nt
CN1C2CCC1/C(=C\c1ccccc1F)C(=O)/C2=C/c1ccccc1F | 7 | i | 101 | i | 0
COc1cc2c(cc1OC)C(=Cc1ccc(N(C)C)cc1)C=C2 | -13 | i | 99 | nt | nt
Fc1cccc(Cc2c(-c3ccccc3)nc3ccc(Br)cn23)c1 | -5 | i | 96 | nt | nt
Cc1nc2ccc(S(=O)(=O)NCC(=O)N(C)Cc3ccccc3)cc2s1 | 3 | i | 92 | nt | nt
SMILES | Granule exo inh | Myeloid diff MLP | ABCB6 inh MLPCN | Myeloid diff CP1 | GFP autofluor
CCN(CC)C(=O)CSc1ncnc2c(-c3cccs3)nsc12 | 0 | i | 113 | i | 1
CC1CCN(CC(=O)N2CCN(c3ccccc3)CC2)CC1 | -2 | i | 94 | nt | nt
CCOc1ccc(OCc2ccc(C(=O)NN)o2)cc1 | 1 | + | 98 | i | 0
COc1ccccc1Nc1ccc(NC(=O)c2cccc([N+](=O)[O-])c2C)cc1 | 23 | i | 95 | nt | nt
COc1ccc(NC(=O)C2CCCC2)cc1 | 8 | i | 96 | nt | nt
CC(=O)c1c(C)n(CC(=O)NCc2ccc3c(c2)OCO3)c2ccccc12 | 0 | + | 94 | i | 98*
COc1cc(C)ccc1S(=O)(=O)NC(=O)C1(C)CCN1C(=O)c1ccc(C(F)(F)F)nc1C (stereo unspecified) | 3 | i | 86 | nt | nt
CCN(CC)C(=O)CSc1ncnc2sccc12 | -2 | i | 101 | nt | nt
Nc1c(Cl)cc2c(c1Oc1ccccc1)C(=O)c1ccccc1C2=O | 5 | + | 126 | i | 0

Screens as filed in PubChem.
